# Among all 66,000 compounds or so, about 960 (1.5%) showed an effect of 50% or more. The sample holds strong results, similar compounds and a random draw of the others, so the mix is not that of the screen.
# Tested on: Trypanosoma brucei
# Assay: Trypanosoma brucei 72 hour study
# Format: functional, organism-based
# Parameters: scale not given: in the data most compounds retested in dose-response had high values
smiles,measurement,setting,value
COCCN1CC[C@H](OC)[C@@H]1Cc1ccccc1.O=C(O)C(F)(F)F,Percent Effect,"30 µM, 30.03 µM",-24.73%
CC(C)NC(=O)N1CC(=O)c2sc(NC3CCCCC3)nc2C1,Percent Effect,"30.3 µM, […]",-21.05%
CCOc1cc([C@@H]2N[C@H](c3nccs3)Cc3ccsc32)ccc1OC,Percent Effect,"30.3 µM, […]",9.707%
CCCN(CCC)c1ncc(S(=O)(=O)c2cccc(C)c2)c(N)n1,Percent Effect,"30.3 µM, […]",1.054%
CCc1[nH]c2c(CNc3nccc(N)n3)cc(F)cc2c1C,Percent Effect,"30 µM, 30.03 µM",24.46%
Fc1cccc(N2CCCC3(CN(Cc4ccco4)CCO3)C2)c1.O=C(O)C(F)(F)F.O=C(O)C(F)(F)F (stereo not drawn),Percent Effect,"30.3 µM, […]",99.09%
Cc1nc(N2CCCC(N3CCCC3)C2)c2cnn(C)c2n1 (stereo not drawn),Percent Effect,"30 µM, 30.03 µM",50.19%
CN(C)CCO[C@H]1CN(CC2CC2)[C@@H]2CCCO[C@H]12.O=C(O)C(F)(F)F.O=C(O)C(F)(F)F,Percent Effect,"30.3 µM, […]",15.45%
COc1ccc(CNc2ncc(-c3cc(C)no3)c(C(C)C)n2)cc1,Percent Effect,"30.3 µM, […]",46.49%
Cc1ncoc1C(=O)N1CCn2c(COCC3CC3)cnc2C1C (stereo not drawn),Percent Effect,"30.3 µM, […]",10.54%
CN(C)CC1COCCN1C(=O)C1(c2cccs2)CCCC1.O=CO (stereo not drawn),Percent Effect,"30.3 µM, […]",99.83%
CCCN1CCCC(O)(c2nc(C)c(COc3ccccc3)s2)CC1 (stereo not drawn),Percent Effect,"30.3 µM, […]",37.82%
Cc1cccnc1NCCNC(=O)c1cnc(-c2cccs2)nc1O,Percent Effect,"30 µM, 30.03 µM",-4.334%
Cn1nc(CN2CCC(c3ccncc3)CC2)c2c(Cl)cccc21,Percent Effect,"30.3 µM, […]",31.87%
Cc1ccc(CN2CCc3nnc(CN4CCCC4=O)n3CC2)o1.O=C(O)C(F)(F)F,Percent Effect,"30.3 µM, […]",11.51%
Cc1cc(O)c(OCC(=O)/N=c2\[nH]c(C)cs2)cn1,Percent Effect,"30 µM, 30.03 µM",-14.8%
CC[C@H](C)[C@H](N)C(=O)N1CC(=O)c2sc(Nc3ccc(F)cc3)nc2C1,Percent Effect,"30.3 µM, […]",54.3%
COc1ccc(C[C@H]2CN(C(=O)CN(C)C)CC[C@H]2OC)cc1.O=C(O)C(F)(F)F,Percent Effect,"30.3 µM, […]",4.427%
CN1CCN(C(=O)[C@H]2C[C@H]3[C@H](CCN3Cc3cccs3)O2)CC1.O=C(O)C(F)(F)F.O=C(O)C(F)(F)F,Percent Effect,"30.3 µM, […]",-15.62%
O=C(c1cnc(-c2ccco2)s1)N1CCCCC1Cn1cccn1 (stereo not drawn),Percent Effect,"30.3 µM, […]",-0.6425%
CN(C)C1COC2(CCN(Cc3ccc4c(c3)OCO4)CC2)C1.O=C(O)C(F)(F)F.O=C(O)C(F)(F)F (stereo not drawn),Percent Effect,"30.3 µM, […]",39.28%
c1ccc(-c2cc(CNCCN3CCCC3)c3nnnn3c2)cc1,Percent Effect,"30.3 µM, […]",99.79%
c1ccc(-c2cc(CNCCN3CCOCC3)c3nnnn3c2)cc1,Percent Effect,"30.3 µM, […]",-21.36%
c1ccc(-c2cc(CNCCCN3CCCCC3)c3nnnn3c2)cc1,Percent Effect,"30.3 µM, […]",-3.089%
O=C(N1CCOCC1)N1CCc2ncnc(NC3CCC3)c2CC1.O=C(O)C(F)(F)F,Percent Effect,"30.3 µM, […]",-46.89%
O=C(Cn1cccn1)Nc1ccc(N2CCCCC2)cc1,Percent Effect,"30 µM, 30.03 µM",-14.86%
Cc1cccnc1[C@]1(O)CC[C@H]2CN(Cc3cccc(Cl)c3Cl)C[C@H]21.O=C(O)CC(O)(CC(=O)O)C(=O)O,Percent Effect,"30.3 µM, […]",-4.562%
Cc1ccc(SC2CCCC2)c(C(=O)NCCO)c1,Percent Effect,"30 µM, 30.03 µM",-19.93%
COc1cccc(CNCc2c(C(C)C)nn(C)c2N(C)C)c1OC,Percent Effect,"30 µM, 30.03 µM",101.8%
COc1ncccc1CNCc1c(C(C)C)nn(C)c1N(C)C,Percent Effect,"30.3 µM, […]",0.2022%
Cc1ccc(C(O)CNCc2c(C(C)C)nn(C)c2N(C)C)cc1 (stereo not drawn),Percent Effect,"30 µM, 30.03 µM",54.73%
CC(C)c1nn(C)c(N(C)C)c1CNCC(O)c1cccc(F)c1 (stereo not drawn),Percent Effect,10 µM,-45.99%
CC(C)c1nn(C)c(N(C)C)c1CNCC(O)c1ccccc1 (stereo not drawn),Percent Effect,"30.3 µM, […]",9.453%
same,Percent Effect,"10 mM, 10 mM as filed; unlikely as a test dose",-25.34%
COCc1ccccc1CNCc1c(C(C)C)nn(C)c1N(C)C,Percent Effect,10 µM,-17.78%
Cc1ccc(CN(CCCN2CCOCC2)Cc2[nH]cnc2C)o1.O=C(O)CC(O)(CC(=O)O)C(=O)O,Percent Effect,"30.3 µM, […]",-12.11%
CN(C)CCNC(=O)C1Cc2nc(-c3ccccc3)sc2N1CC1CC1.O=C(O)C(F)(F)F (stereo not drawn),Percent Effect,"30.3 µM, […]",23.06%
O=C(C1CCOCC1)N1CCc2onc(COc3cccnc3)c2C1.O=C(O)C(F)(F)F,Percent Effect,"30.3 µM, […]",-638.1%
COc1cc(CN(C)[C@@H]2COC[C@H]2c2ccc(F)cc2)cc(OC)c1.O=C(O)CC(O)(CC(=O)O)C(=O)O,Percent Effect,"30.3 µM, […]",-25.55%
Cc1ccc(N2CC[C@H]3O[C@@H](C(=O)N4CCCO4)CC[C@H]32)nn1.O=C(O)C(F)(F)F,Percent Effect,"30.3 µM, […]",-45.1%
COc1ccc(CNC(=O)Nc2cccnc2N2CCCC2)cc1O,Percent Effect,"30 µM, 30.03 µM",51.01%
COc1ccc(CNC(=O)Nc2cccnc2N2CCCC2)cc1OC,Percent Effect,"30.3 µM, […]",-31.53%
COc1ccc(CNC(=O)Nc2cccnc2N2CCCC2)cc1,Percent Effect,"30.3 µM, […]",-33.31%
CC1CCN(CC(=O)NC2CCN(C(C)c3ccccc3)CC2)CC1.Cl (stereo not drawn),Percent Effect,"30.3 µM, […]",21.99%
COc1ccc(CN2CCC3(CC2)CCN(c2cnn(C)c2)C3=O)cc1.O=C(O)C(F)(F)F,Percent Effect,"30 µM, 30.03 µM",29.53%
CN(Cc1n[nH]c2c1CCCC2)c1nc(C2CC2)nc2c1CCNCC2,Percent Effect,"30 µM, 30.03 µM",53.53%
CN(C)c1nc2c(c(N(C)Cc3n[nH]c4c3CCCC4)n1)CCNCC2,Percent Effect,"30 µM, 30.03 µM",21.59%
CN(Cc1n[nH]c2c1CCC2)c1nc(C2CCCC2)nc2c1CNC2,Percent Effect,"30 µM, 30.03 µM",-1.405%
